Laboratory results from PubChem BioAssay (Tox21).
Calls of active or inactive are those of the source. The call rests on the fitted dose curve; in most records, active means well fitted curve in the direction sought with a large enough effect in the repeat runs; inconclusive means weak or mixed curves; inactive means flat fitted curve, though single readings scatter.

test: qHTS assay to test for compound auto fluorescence at 535 nm (green) in HepG2 cell free culture (AID 720686); details: Cell-free medium, green autofluorescence 485/535 nm; series mostly up to 91.3 µM; fluorescence, % of fluorescein control: at the top concentration
Source text: U.S. Tox21 Program National Center for Advancing Translational Sciences [NCATS] NIH Chemical Genomics Center [NCGC] U.S. Environmental Protection Agency [EPA] National Institutes of Environmental Health Sciences [NIEHS] National Toxicology Program [NTP] U.S. Food and Drug Administration [FDA] Tox21 Assay Overview: Compound auto fluorescence often interferes with screening of the compound library against various biological targets and signaling pathways. Some of these compounds may have fluorophoric properties. Such properties may interfere with the assay outputs resulting in false positives and/or negatives. To decrease such complications and ensure the compound activities are relevant in terms of biological response, the Tox21 10K compound library was screened for auto fluorescence. From the fluorophores used as reporter signals in our screening assays, the auto fluorescence equivalencies of compounds against three fluorophores have been evaluated: Triamterene, Fluorescein and Rose Bengal sodium for blue, green and red fluorescence, respectively. The fluorescence intensities were measured using Excitation/Emission wavelengths at 405/460nm, 485/535nm and 540/590nm for blue, green and red labels, respectively. This assay includes the green fluorescence data.
Tox21 Assay Protocol Summary: 5 uL of culture medium (MEM containing 10% FBS) per well was dispensed into black wall/clear bottom 1536-well plates using a Multidrop Combi Dispenser (ThermoFisher Scientific, Waltham, MA). After 23 nL compound or DMSO vehicle was transferred into assay plate by a pintool work station (Kalypsys, San Diego, CA), fluorescence intensities in the assay plates were measured by an Envision (PerkinElmer, Shelton, CT) plate reader using three labels for measuring blue, green and red fluorescence at […] 460, 535 and 590nm respectively.
On the % scale 0 is the no-effect control and ±100 the full control effect.

Row | SMILES | fluorescence, % of fluorescein control | Potency
1 | O=Cc1cc(O)ccc1Br | -0.0255% [at 95.7 µM] (inactive) | 
2 | CC(C)(C)CC(C)(C)c1ccc(O)c(Cc2ccc(Cl)cc2Cl)c1 | -0.0984% [at 46 µM] (inactive) | 
3 | O=c1cc(-c2ccc(O)cc2)oc2cc(O)cc(O)c12 |  | inactive
4 | CCC1OCC(COc2ccc(Oc3ccccc3)cc2)O1 (stereo not given) | 0.0455% (inactive) | 
5 | O=C1CCCc2c1cc1ccc3cccc4ccc2c1c34 | -0.0562% [at 95.7 µM] (inactive) | 
6 | CCN(C(=O)N(CC)c1ccccc1)c1ccccc1 | -0.0204% (inactive) | 
7 | CS(=O)(=O)CCNCc1ccc(-c2ccc3ncnc(Nc4ccc(OCc5cccc(F)c5)c(Cl)c4)c3c2)o1 | 0.0312% [at 46 µM] (inactive) | 
8 | CCc1cc(Cc2cc(CC)cc(C(C)(C)C)c2O)c(O)c(C(C)(C)C)c1 | 0.0214% (inactive) | 
9 | Cc1onc(-c2c(Cl)cccc2Cl)c1C(=O)N[C@@H]1C(=O)N2[C@@H]1SC(C)(C)[C@@H]2C(=O)O | -0.134% [at 46 µM] (inactive) | 
10 | [Cl][Bi]([Cl])([c]1ccccc1)([c]1ccccc1)[c]1ccccc1 | -0.0024% (inactive) | 
11 | NNc1nc(-c2ccc([N+](=O)[O-])cc2)cs1 | -0.0321% (inactive) | 
12 | CCOc1ccc2nc3cc(N)ccc3c(N)c2c1 | 0.0479% [at 46 µM] (inactive) | 
13 | Clc1ccccc1C(c1ccccc1)(c1ccccc1)n1ccnc1 |  | inactive
14 | O=c1c(-c2ccccc2)c1-c1ccccc1 | 0.0004% [at 46 µM] (inactive) | 
15 | Cc1cccc(S(=O)(=O)O)c1C | 0.0346% (inactive) | 
16 | COc1ccc(CN2CCN(C(c3ccc(F)cc3)c3ccc(F)cc3)CC2)c(OC)c1OC | -0.0857% [at 46 µM] (inactive) | 
17 | CCCCN1C(=O)[C@@H]([C@H](O)C2CCCCC2)NC(=O)C12CCN(Cc1ccc(Oc3ccc(C(=O)O)cc3)cc1)CC2 | -0.0446% (inactive) | 
18 | O=C(O)c1c(Cl)cccc1Cl | -0.097% (inactive) | 
19 | COc1ccc(-c2ccc3cc(C(=O)O)ccc3c2)cc1C12CC3CC(CC(C3)C1)C2 | 0.0099% [at 46 µM] (inactive) | 
20 | CC(=O)S[C@@H]1CC2=CC(=O)CC[C@]2(C)[C@H]2CC[C@@]3(C)[C@@H](CC[C@@]34CCC(=O)O4)[C@H]12 |  | inactive

Row | SMILES | fluorescence, % of fluorescein control | Potency
21 | C=CC(=O)OCCn1c(=O)n(CCOC(=O)C=C)c(=O)n(CCOC(=O)C=C)c1=O | -0.0191% (inactive) | 
22 | CCN(CC)CCCC(C)Nc1c2ccc(Cl)cc2nc2ccc(OC)cc12 (stereo not given) | 0.788% [at 46 µM] (inactive) | 
23 | O=C(OCC(COC(=O)c1ccccc1)(COC(=O)c1ccccc1)COC(=O)c1ccccc1)c1ccccc1 | 0.0061% (inactive) | 
24 | O=c1cccccc1O | -0.0562% [at 95.7 µM] (inactive) | 
25 | COc1ccc(C(=O)/C(Br)=C\C(=O)O)cc1 |  | inactive
26 | Cc1cc(CCN2CCN(c3nsc4ccccc34)CC2)cc2c1NC(=O)CC2(C)C | -0.0755% (inactive) | 
27 | Fc1ccc([C@@H]2CCNC[C@H]2COc2ccc3c(c2)OCO3)cc1 | 0.0867% [at 46 µM] (inactive) | 
28 | NC(=NCCCCCCN=C(N)/N=C(\N)Nc1ccc(Cl)cc1)/N=C(\N)Nc1ccc(Cl)cc1 |  | inactive
29 | CCCCCCC[N+](CC)(CC)CCCCc1ccc(Cl)cc1 | 0.172% [at 18.6 µM] (inactive) | 
30 | CCCCCCCCOC(=O)c1ccc(O)cc1 |  | inactive
31 | CC(C)(C)c1ccc(C(=O)CCCN2CCC(OC(c3ccccc3)c3ccccc3)CC2)cc1 | 0.0664% [at 46 µM] (inactive) | 
32 | O=C1c2ccccc2Cc2ccccc21 | 0.0331% (inactive) | 
33 | CCN(CCC#N)c1ccc(N=Nc2c(Cl)cc([N+](=O)[O-])cc2Cl)cc1 | 0.115% (inactive) | 
34 | CSc1ccc2c(c1)C(N1CCN(C)CC1)Cc1ccccc1S2 (stereo not given) | 0.1% [at 46 µM] (inactive) | 
35 | CCC(C)Nc1ccc(NC(C)CC)cc1 (stereo not given) | 0.373% [at 95.7 µM] (inactive) | 
36 | CCCCC(CC)CN=C(N)NC(N)=NCCCCCCN=C(N)NC(N)=NCC(CC)CCCC (stereo not given) | 0.004% [at 46 µM] (inactive) | 
37 | Oc1cc2ccccc2c2ccccc12 | -0.0159% (inactive) | 
38 | Cc1cc(O)c(C(C)(C)C)cc1Sc1cc(C(C)(C)C)c(O)cc1C | -0.129% (inactive) | 
39 | Cc1cc(O)c2ccccc2c1O | 0.128% [at 46 µM] (inactive) | 
40 | Cc1[nH]nc2c1N=C(c1ccccc1Cl)c1cc([N+](=O)[O-])ccc1N2 | -0.292% (inactive) | 
